Legend:
Experiment in all cases: DAPPL (digital affinity profiling via proximity ligation, sequencing); 10 mM Tris-HCl pH 7.5, 50 mM NaCl, 1 mM DTT, 4% glycerol, room temperature, 30 min; GST-TFs on glutathione beads, 16-mer random dsDNA library, 0.1% formaldehyde crosslink after washing; high values mean tight binding
Conditions in all cases: protein: recombinant; tags: N-terminal GST; dsDNA, one strand shown
ERF = molecular target: T1, ERF (Homo sapiens, UniProt P50548 1-548)
T1 sequence: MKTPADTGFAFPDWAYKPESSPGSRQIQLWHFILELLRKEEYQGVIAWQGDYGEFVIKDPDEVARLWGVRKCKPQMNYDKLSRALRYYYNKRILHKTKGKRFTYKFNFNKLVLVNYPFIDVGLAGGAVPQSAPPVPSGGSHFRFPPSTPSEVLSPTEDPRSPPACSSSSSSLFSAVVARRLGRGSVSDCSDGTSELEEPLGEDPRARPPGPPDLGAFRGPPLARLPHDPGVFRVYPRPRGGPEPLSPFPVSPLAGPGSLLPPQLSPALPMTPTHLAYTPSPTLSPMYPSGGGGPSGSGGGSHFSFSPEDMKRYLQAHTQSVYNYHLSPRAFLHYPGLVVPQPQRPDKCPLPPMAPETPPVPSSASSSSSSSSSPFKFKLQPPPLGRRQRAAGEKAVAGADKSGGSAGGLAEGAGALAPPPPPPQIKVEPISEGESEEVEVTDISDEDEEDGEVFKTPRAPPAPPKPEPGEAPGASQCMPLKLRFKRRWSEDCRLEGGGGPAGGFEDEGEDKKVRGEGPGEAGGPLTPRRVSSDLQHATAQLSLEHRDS
Outline: (§1)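 Each value of binding signal is a hexamer's read frequency for a factor divided by the same hexamer's frequency in the tag-only sample. Barcoded, bead-captured GST fusions of human transcription factors made in yeast were pooled with that sample and incubated with 200 nmole of a random double-stranded 16-mer DNA library in Tris/NaCl/DTT/glycerol buffer at room temperature for 30 min. Washing, 0.1% formaldehyde crosslinking, proximity ligation, PCR and Illumina NextSeq500 sequencing followed.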

ETV3L = molecular target: T2, ETV3L (Homo sapiens, UniProt Q6ZN32 1-361)
T2 sequence: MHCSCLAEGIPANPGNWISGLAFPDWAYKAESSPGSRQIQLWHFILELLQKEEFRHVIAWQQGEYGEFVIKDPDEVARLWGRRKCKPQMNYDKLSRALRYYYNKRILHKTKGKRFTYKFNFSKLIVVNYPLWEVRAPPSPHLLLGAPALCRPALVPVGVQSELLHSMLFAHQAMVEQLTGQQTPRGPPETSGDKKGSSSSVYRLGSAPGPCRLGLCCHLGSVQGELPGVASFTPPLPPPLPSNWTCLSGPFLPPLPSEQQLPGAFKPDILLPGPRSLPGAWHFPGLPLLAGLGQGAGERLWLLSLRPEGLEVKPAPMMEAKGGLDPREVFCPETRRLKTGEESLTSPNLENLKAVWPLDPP
Outline: as §1

ETS2 = molecular target: T3, ETS2 (Homo sapiens, UniProt P15036 1-469)
T3 sequence: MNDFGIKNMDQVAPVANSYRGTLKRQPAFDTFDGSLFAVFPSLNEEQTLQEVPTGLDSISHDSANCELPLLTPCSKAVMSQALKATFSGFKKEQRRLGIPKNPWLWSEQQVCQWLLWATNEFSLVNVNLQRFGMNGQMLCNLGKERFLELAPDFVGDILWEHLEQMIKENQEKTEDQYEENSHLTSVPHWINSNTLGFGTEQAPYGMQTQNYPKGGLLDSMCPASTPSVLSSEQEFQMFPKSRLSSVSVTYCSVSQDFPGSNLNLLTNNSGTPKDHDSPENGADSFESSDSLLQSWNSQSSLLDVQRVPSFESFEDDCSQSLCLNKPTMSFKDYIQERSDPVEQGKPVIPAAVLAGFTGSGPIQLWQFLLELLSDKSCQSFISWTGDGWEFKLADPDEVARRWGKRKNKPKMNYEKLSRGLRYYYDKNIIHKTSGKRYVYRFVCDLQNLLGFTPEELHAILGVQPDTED
Outline: as §1

SPDEF = molecular target: T4, SPDEF (Homo sapiens, UniProt O95238 1-335)
T4 sequence: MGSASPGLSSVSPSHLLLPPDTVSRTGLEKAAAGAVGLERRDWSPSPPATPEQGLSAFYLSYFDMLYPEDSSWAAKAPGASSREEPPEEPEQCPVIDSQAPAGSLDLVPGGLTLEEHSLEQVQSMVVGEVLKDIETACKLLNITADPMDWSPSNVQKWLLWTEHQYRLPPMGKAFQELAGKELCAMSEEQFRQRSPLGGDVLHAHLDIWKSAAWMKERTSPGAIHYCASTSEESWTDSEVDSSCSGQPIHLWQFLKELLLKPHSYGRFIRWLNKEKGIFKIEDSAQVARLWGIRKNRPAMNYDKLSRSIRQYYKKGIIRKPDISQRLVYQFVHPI
Outline: as §1

ETV7 = molecular target: T5, ETV7 (Homo sapiens, UniProt Q9Y603 1-341)
T5 sequence: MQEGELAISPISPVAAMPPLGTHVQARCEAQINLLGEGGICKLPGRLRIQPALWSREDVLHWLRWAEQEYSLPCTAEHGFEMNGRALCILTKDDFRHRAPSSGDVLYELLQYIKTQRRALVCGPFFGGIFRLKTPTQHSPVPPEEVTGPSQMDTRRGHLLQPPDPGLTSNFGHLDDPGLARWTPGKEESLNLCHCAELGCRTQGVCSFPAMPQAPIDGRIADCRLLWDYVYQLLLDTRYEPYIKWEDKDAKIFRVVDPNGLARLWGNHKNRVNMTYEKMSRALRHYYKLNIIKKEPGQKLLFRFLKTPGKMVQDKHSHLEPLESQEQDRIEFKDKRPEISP
Outline: as §1

ELF5 = molecular target: T6, ELF5 (Homo sapiens, UniProt Q9UKW6-2 1-255)
T6 sequence: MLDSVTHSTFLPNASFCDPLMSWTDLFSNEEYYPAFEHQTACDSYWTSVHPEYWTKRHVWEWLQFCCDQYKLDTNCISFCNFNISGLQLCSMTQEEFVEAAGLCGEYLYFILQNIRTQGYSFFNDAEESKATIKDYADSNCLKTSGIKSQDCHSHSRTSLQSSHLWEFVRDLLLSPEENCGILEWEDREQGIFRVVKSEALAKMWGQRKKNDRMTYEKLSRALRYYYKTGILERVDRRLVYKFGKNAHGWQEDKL
Outline: as §1

ETV3 = molecular target: T7, ETV3 (Homo sapiens, UniProt P41162-2 1-143)
T7 sequence: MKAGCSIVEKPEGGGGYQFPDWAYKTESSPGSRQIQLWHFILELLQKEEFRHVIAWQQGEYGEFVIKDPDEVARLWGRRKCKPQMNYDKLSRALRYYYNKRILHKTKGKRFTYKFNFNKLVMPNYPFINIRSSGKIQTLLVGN
Outline: as §1

ETV6 = ETV6 (Homo sapiens, UniProt P41212 1-452)
Sequence of ETV6 (P41212 whole entry): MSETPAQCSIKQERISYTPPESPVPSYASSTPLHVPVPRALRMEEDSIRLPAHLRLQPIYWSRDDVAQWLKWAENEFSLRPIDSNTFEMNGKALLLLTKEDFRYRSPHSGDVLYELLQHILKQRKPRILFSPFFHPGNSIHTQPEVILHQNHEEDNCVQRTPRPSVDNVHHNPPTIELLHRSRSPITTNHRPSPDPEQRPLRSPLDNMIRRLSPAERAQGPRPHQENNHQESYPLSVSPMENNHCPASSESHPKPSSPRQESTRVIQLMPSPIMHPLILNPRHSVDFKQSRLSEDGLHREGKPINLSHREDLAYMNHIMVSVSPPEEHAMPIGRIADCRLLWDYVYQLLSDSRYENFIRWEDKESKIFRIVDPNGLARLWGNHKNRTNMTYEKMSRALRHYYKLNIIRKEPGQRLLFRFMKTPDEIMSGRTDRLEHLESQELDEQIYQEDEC
Outline: as §1

Sequence | binding signal (ERF) | binding signal (ETV3L) | binding signal (ETS2) | binding signal (SPDEF) | binding signal (ETV7) | binding signal (ELF5) | binding signal (ETV3) | binding signal (ETV6)
CAAATT | 1.17 fold enrichment (6-mer frequency, TF over GST control) | 1.18 fold enrichment (6-mer frequency, TF over GST control) | 1.17 fold enrichment (6-mer frequency, TF over GST control) | 1.12 fold enrichment (6-mer frequency, TF over GST control) | 1.14 fold enrichment (6-mer frequency, TF over GST control) | 1.1 fold enrichment (6-mer frequency, TF over GST control) | 1.13 fold enrichment (6-mer frequency, TF over GST control) | 1.1 fold enrichment (6-mer frequency, TF over GST control)
ACTCCC | 1.44 fold enrichment (6-mer frequency, TF over GST control) | 1.19 fold enrichment (6-mer frequency, TF over GST control) | 1.27 fold enrichment (6-mer frequency, TF over GST control) | 1.32 fold enrichment (6-mer frequency, TF over GST control) | 1.31 fold enrichment (6-mer frequency, TF over GST control) | 1.38 fold enrichment (6-mer frequency, TF over GST control) | 1.47 fold enrichment (6-mer frequency, TF over GST control) | 1.47 fold enrichment (6-mer frequency, TF over GST control)
TCCGGA | 2.04 fold enrichment (6-mer frequency, TF over GST control) | 2.42 fold enrichment (6-mer frequency, TF over GST control) | 2.66 fold enrichment (6-mer frequency, TF over GST control) | 3.16 fold enrichment (6-mer frequency, TF over GST control) | 2.24 fold enrichment (6-mer frequency, TF over GST control) | 3.19 fold enrichment (6-mer frequency, TF over GST control) | 2.84 fold enrichment (6-mer frequency, TF over GST control) | 2.7 fold enrichment (6-mer frequency, TF over GST control)
ATGTCA | 1.2 fold enrichment (6-mer frequency, TF over GST control) | 1.2 fold enrichment (6-mer frequency, TF over GST control) | 1.2 fold enrichment (6-mer frequency, TF over GST control) | 1.1 fold enrichment (6-mer frequency, TF over GST control) | 1.02 fold enrichment (6-mer frequency, TF over GST control) | 1.09 fold enrichment (6-mer frequency, TF over GST control) | 1.12 fold enrichment (6-mer frequency, TF over GST control) | 1.11 fold enrichment (6-mer frequency, TF over GST control)
GTCCCG | 1.22 fold enrichment (6-mer frequency, TF over GST control) | 1.3 fold enrichment (6-mer frequency, TF over GST control) | 1.22 fold enrichment (6-mer frequency, TF over GST control) | 1.34 fold enrichment (6-mer frequency, TF over GST control) | 1.19 fold enrichment (6-mer frequency, TF over GST control) | 1.23 fold enrichment (6-mer frequency, TF over GST control) | 1.32 fold enrichment (6-mer frequency, TF over GST control) | 1.13 fold enrichment (6-mer frequency, TF over GST control)
CCTCAT | 1.32 fold enrichment (6-mer frequency, TF over GST control) | 1.37 fold enrichment (6-mer frequency, TF over GST control) | 1.29 fold enrichment (6-mer frequency, TF over GST control) | 1.31 fold enrichment (6-mer frequency, TF over GST control) | 1.25 fold enrichment (6-mer frequency, TF over GST control) | 1.58 fold enrichment (6-mer frequency, TF over GST control) | 1.32 fold enrichment (6-mer frequency, TF over GST control) | 1.39 fold enrichment (6-mer frequency, TF over GST control)
TTCTAA | 1.23 fold enrichment (6-mer frequency, TF over GST control) | 1.16 fold enrichment (6-mer frequency, TF over GST control) | 1.26 fold enrichment (6-mer frequency, TF over GST control) | 1.22 fold enrichment (6-mer frequency, TF over GST control) | 1.23 fold enrichment (6-mer frequency, TF over GST control) | 1.17 fold enrichment (6-mer frequency, TF over GST control) | 1.19 fold enrichment (6-mer frequency, TF over GST control) | 1.24 fold enrichment (6-mer frequency, TF over GST control)
TCCACC | 1.25 fold enrichment (6-mer frequency, TF over GST control) | 1.22 fold enrichment (6-mer frequency, TF over GST control) | 1.21 fold enrichment (6-mer frequency, TF over GST control) | 1.1 fold enrichment (6-mer frequency, TF over GST control) | 1.12 fold enrichment (6-mer frequency, TF over GST control) | 1.19 fold enrichment (6-mer frequency, TF over GST control) | 1.29 fold enrichment (6-mer frequency, TF over GST control) | 1.26 fold enrichment (6-mer frequency, TF over GST control)
ACCAAC | 1.24 fold enrichment (6-mer frequency, TF over GST control) | 1.13 fold enrichment (6-mer frequency, TF over GST control) | 1.15 fold enrichment (6-mer frequency, TF over GST control) | 1.22 fold enrichment (6-mer frequency, TF over GST control) | 1.13 fold enrichment (6-mer frequency, TF over GST control) | 1.13 fold enrichment (6-mer frequency, TF over GST control) | 1.24 fold enrichment (6-mer frequency, TF over GST control) | 1.2 fold enrichment (6-mer frequency, TF over GST control)
CTGACG | 1.17 fold enrichment (6-mer frequency, TF over GST control) | 1.03 fold enrichment (6-mer frequency, TF over GST control) | 1.2 fold enrichment (6-mer frequency, TF over GST control) | 1 fold enrichment (6-mer frequency, TF over GST control) | 1.07 fold enrichment (6-mer frequency, TF over GST control) | 1.09 fold enrichment (6-mer frequency, TF over GST control) | 1.06 fold enrichment (6-mer frequency, TF over GST control) | 1.16 fold enrichment (6-mer frequency, TF over GST control)
CTAAAC | 1.17 fold enrichment (6-mer frequency, TF over GST control) | 1.18 fold enrichment (6-mer frequency, TF over GST control) | 1.19 fold enrichment (6-mer frequency, TF over GST control) | 1.22 fold enrichment (6-mer frequency, TF over GST control) | 1.2 fold enrichment (6-mer frequency, TF over GST control) | 1.19 fold enrichment (6-mer frequency, TF over GST control) | 1.25 fold enrichment (6-mer frequency, TF over GST control) | 1.17 fold enrichment (6-mer frequency, TF over GST control)
CCATAC | 1.27 fold enrichment (6-mer frequency, TF over GST control) | 1.22 fold enrichment (6-mer frequency, TF over GST control) | 1.18 fold enrichment (6-mer frequency, TF over GST control) | 1.2 fold enrichment (6-mer frequency, TF over GST control) | 1.14 fold enrichment (6-mer frequency, TF over GST control) | 1.09 fold enrichment (6-mer frequency, TF over GST control) | 1.08 fold enrichment (6-mer frequency, TF over GST control) | 1.21 fold enrichment (6-mer frequency, TF over GST control)
TACTGC | 1.14 fold enrichment (6-mer frequency, TF over GST control) | 1.17 fold enrichment (6-mer frequency, TF over GST control) | 1.2 fold enrichment (6-mer frequency, TF over GST control) | 1.26 fold enrichment (6-mer frequency, TF over GST control) | 1.2 fold enrichment (6-mer frequency, TF over GST control) | 1.17 fold enrichment (6-mer frequency, TF over GST control) | 1.31 fold enrichment (6-mer frequency, TF over GST control) | 1.26 fold enrichment (6-mer frequency, TF over GST control)
GTACAT | 1.36 fold enrichment (6-mer frequency, TF over GST control) | 1.32 fold enrichment (6-mer frequency, TF over GST control) | 1.36 fold enrichment (6-mer frequency, TF over GST control) | 2.06 fold enrichment (6-mer frequency, TF over GST control) | 1.53 fold enrichment (6-mer frequency, TF over GST control) | 1.3 fold enrichment (6-mer frequency, TF over GST control) | 1.34 fold enrichment (6-mer frequency, TF over GST control) | 1.4 fold enrichment (6-mer frequency, TF over GST control)
TCGTTC | 1.36 fold enrichment (6-mer frequency, TF over GST control) | 1.25 fold enrichment (6-mer frequency, TF over GST control) | 1.2 fold enrichment (6-mer frequency, TF over GST control) | 1.3 fold enrichment (6-mer frequency, TF over GST control) | 1.15 fold enrichment (6-mer frequency, TF over GST control) | 1.27 fold enrichment (6-mer frequency, TF over GST control) | 1.26 fold enrichment (6-mer frequency, TF over GST control) | 1.29 fold enrichment (6-mer frequency, TF over GST control)

Source: publication PMC7862700, “An all-to-all approach to the identification of sequence-specific readers for epigenetic DNA modifications on cytosine”
